# The supplement of paper PMC6555819
# Columns and labels:
# Test in all cases: PBM binding z-score (relative to random genomic background probes); higher = stronger binding; sequences stand for … in GC…GCGATTGACAGCGTAGAATGAAGG
# [1] = test system: FXR:RXRa (NR concentration 270 nM, RXRa partner concentration 90 nM)
# Procedure, shortened: (§1)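 Binding buffer was PBS pH 7.4 with 2% milk, 0.02% Triton X-100, 1 mM DTT, 0.2 mg/mL BSA and 0.4 mg/ml salmon testes DNA. In it, ligand-free nuclear receptor dimers were incubated 1 h on custom Agilent 4×180K protein-binding microarrays carrying double-stranded probes. Antibodies against each partner (one per run) detected binding, and z-scores were calculated against random background probes after regression normalization of scanned fluorescence.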
# [2] = test system: LXRa:RXRa (NR concentration 270 nM, RXRa partner concentration 90 nM)
# Procedure, shortened: as §1
# [3] = test system: LXRa homodimer (NR concentration 270 nM)
# Procedure, shortened: as §1
# [4] = test system: LXRb:RXRa (NR concentration 270 nM, RXRa partner concentration 90 nM)
# Procedure, shortened: as §1
# [5] = test system: LXRb homodimer (NR concentration 270 nM)
# Procedure, shortened: as §1
# [6] = test system: PPARa:RXRa (NR concentration 270 nM, RXRa partner concentration 90 nM)
# Procedure, shortened: as §1
# [7] = test system: PPARg:RXRa (NR concentration 180 nM, RXRa partner concentration 90 nM)
# Procedure, shortened: as §1
# [8] = test system: PPARg:RXRa 270nM:90nM, anti-RXR (NR concentration 270 nM, RXRa partner concentration 90 nM)
# Procedure, shortened: as §1
# [9] = test system: PPARg:RXRa 30nM:10nM, anti-RXR (NR concentration 30 nM, RXRa partner concentration 10 nM)
# Procedure, shortened: as §1
# [10] = test system: PPARg:RXRa 90nM:30nM, anti-RXR (NR concentration 90 nM, RXRa partner concentration 30 nM)
# Procedure, shortened: as §1
# [11] = test system: PPARg:RXRa DBDmut IVT, anti-RXR (DBD mutation: RXRa K156A/R161A, NR concentration 270 nM, RXRa partner concentration 90 nM)
# Procedure, shortened: as §1
# [12] = test system: PPARg:RXRa IVT, anti-PPARg (NR concentration 270 nM, RXRa partner concentration 90 nM)
# Procedure, shortened: as §1
# [13] = test system: PPARg DBDmut:RXRa IVT, anti-PPARg (DBD mutation: PPARg1 K132A/R137A, NR concentration 270 nM, RXRa partner concentration 90 nM)
# Procedure, shortened: as §1
# [14] = test system: PPARg DBDmut IVT, anti-PPARg (DBD mutation: PPARg1 K132A/R137A, NR concentration 270 nM)
# Procedure, shortened: as §1
# [15] = test system: PPARg homodimer (NR concentration 180 nM)
# Procedure, shortened: as §1
# [16] = test system: PXR:RXRa (NR concentration 270 nM, RXRa partner concentration 90 nM)
# Procedure, shortened: as §1
# [17] = test system: PXR homodimer (NR concentration 270 nM)
# Procedure, shortened: as §1
# [18] = test system: RARa:RXR (NR concentration 270 nM, RXRa partner concentration 90 nM)
# Procedure, shortened: as §1
# [19] = test system: RARa homodimer (NR concentration 270 nM)
# Procedure, shortened: as §1
# [20] = test system: RARb:RXRa (NR concentration 270 nM, RXRa partner concentration 90 nM)
# Procedure, shortened: as §1
Sequence,PBM binding z-score [1],PBM binding z-score [2],PBM binding z-score [3],PBM binding z-score [4],PBM binding z-score [5],PBM binding z-score [6],PBM binding z-score [7],PBM binding z-score [8],PBM binding z-score [9],PBM binding z-score [10],PBM binding z-score [11],PBM binding z-score [12],PBM binding z-score [13],PBM binding z-score [14],PBM binding z-score [15],PBM binding z-score [16],PBM binding z-score [17],PBM binding z-score [18],PBM binding z-score [19],PBM binding z-score [20]
GGAACGAGGGCAGTCGAGTTGATAGCATGGCGAT,0.203,-0.214,-0.72,-0.752,-1.02,0.405,0.453,-0.213,-0.485,-0.457,2.24,1.29,-0.319,-0.59,-0.872,1.83,-0.252,-0.0532,-0.989,1.77
CGTCCAAGGTCAATGCTAGGGCAGTGAAAGCATT,6.49,4.8,0.528,3.57,0.446,5.03,3.68,4.65,1.05,3.08,2.64,3.52,0.232,-0.81,2.06,3.68,0.492,4.3,-0.245,5.2
GCGAGTTGGTCAGTAAAAGGTCACACACCGGTCG,3.43,4.42,4.78,4.07,0.343,4.36,3,4.71,2.22,4.23,0.617,2.26,0.948,-0.184,4.06,5.14,1.31,5.93,2.5,4.33
ACTCGGAGGACAAAGGCCAGAGCTACGCCAGTGA,-0.254,-0.622,-0.482,-1.08,-0.835,0.196,1.47,2.38,0.441,1.97,-0.0476,-0.304,-0.91,-1.31,-0.117,-0.788,-0.627,-0.794,-0.32,1.44
CAAACTAGGTCAATAGGTCAAAGTCCGCTTCCCG,5.97,5.58,3.46,4.5,1.42,5.97,9.53,7.87,6.52,8.3,8.58,8.3,2.88,0.687,6.16,4.57,0.894,6.73,3.02,5.04
CAAACTAGGTCACACAGGTCAAAGTCCGTGCGTA,5.67,5.43,4.2,4.82,0.995,5.71,9.3,7.72,5.14,7.46,8.75,9.19,1.71,1.11,2.43,4.78,4.14,4.85,0.759,4.59
AGCTCTAGGTAAAGATAGTTCAGTGAATGCAAAT,-0.108,3.76,0.0998,0.693,-0.0126,0.354,0.0941,0.135,-0.22,-0.0707,2.67,1.19,0.745,0.441,0.456,0.84,0.602,0.3,1.11,0.525
CCTACTGGGCCAAAAAGGTCATTGGTGCCGATAA,3.94,4.46,3.31,4.08,0.197,4.67,3.1,4.12,1.19,3.34,3.78,4.13,-0.644,-0.94,3.28,4.9,5.2,5.26,0.489,4.07
CCTCGGAGGACAGAAGGTCAGGGCTGTCCGCTTT,1.42,1.47,0.0831,1.07,-1.01,2.17,-0.206,1.07,-0.426,0.349,-0.131,0.148,-1.5,-1.83,1.43,1.65,-0.651,2.13,0.0268,3.47
CCTATTGGGCCACGAAAGGTCATTGATTCAGTGA,3.94,5.43,5.04,4.14,0.248,4.6,2.92,4.31,1.71,3.67,4.26,4.09,0.172,-0.271,5.52,5.82,1.47,5.93,2.11,4.13
AGAATGAGGTTATTAAGAACAGGGAATTGCGGTC,1.53,1.45,0.11,1.22,0.0569,2.3,1.53,1.67,0.448,1.02,3.07,2.57,0.828,0.0753,0.538,1.13,0.548,1.32,0.488,1.4
TCATAAAGGTAAAAGGTGAAAGTCGGTGTGGTAA,3.11,2.59,0.231,2.75,0.0475,5.08,6.24,6.25,6.38,6.73,3.49,3.5,0.634,0.86,2.26,2.56,0.65,4,1.25,2.54
TTACCAAGTTGAAAGGTCGTTGATGCACGCCTTG,2.79,2.74,0.48,2.17,-0.00674,3.78,4.15,5.58,3.84,5.07,0.565,1.78,-0.471,0.0768,1.5,3.35,0.56,4.05,0.532,2.34
CAAACTAGGTCACGAAAGGTCAAAGGCGAATGAC,7.72,8.23,7.26,7.15,2.21,6.78,10.6,8.54,7.17,8.65,8.48,9.08,4.73,2.51,5.53,7.28,2.45,8.15,3.08,5.86
